Assay results taken from PubChem BioAssay.
Records with an inconclusive call do not appear. For some of these results: Entries with a potency or affinity are not part of this list. The source made the active and inactive calls.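 Rule for the calls, unless noted: active = fitted half-maximal concentration within the tested dose range, moderate curve steepness, a statistically real signal drop, and little compound fluorescence or tag-binding interference; inactive = the rest.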

Experiments:
[1] = target: Cell division control protein 42 homolog (Homo sapiens) (UniProt P60953); experiment: activated mutant Cdc42 GTP-binding inhibitors, dose response, biochemical, multiplex bead flow cytometry, Bodipy-FL-GTP (AID 1333)
[2] = target: Cell division control protein 42 homolog (Homo sapiens) (UniProt P60953); experiment: wildtype Cdc42 GTP-binding inhibitors, dose response, biochemical, multiplex bead flow cytometry, Bodipy-FL-GTP (AID 1334;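 active = fitted half-maximal concentration within the tested range, moderate curve steepness, significant signal drop, and little compound fluorescence or bead-linkage interference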); conditions: bead-based flow cytometry, Bodipy-FL-GTP binding to GST-Cdc42; at 100 µM (top of the series) unless noted
[3] = target: GTPase HRas (Homo sapiens) (UniProt P01112); experiment: inhibitors of GTP binding to wildtype Ras, dose response, biochemical, multiplex bead flow cytometry (AID 1335;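 active = fitted half-maximal concentration within 10 nM to 100 µM, steepness 0.5 to 2, significant signal drop, low assay interference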); conditions: bead-based flow cytometry, Bodipy-GTP binding to GST-Ras; at 100 µM (top of the series) unless noted
[4] = tested on: Ras-related protein Rab-7a (dog), GTP binding; experiment: Rab7 GTP binding inhibitors, potency, dose response, biochemical, wildtype, multiplex bead flow cytometry (AID 1336; call rule not given here)
[5] = target: Ras-related C3 botulinum toxin substrate 1 (Homo sapiens) (UniProt P63000); experiment: wildtype Rac1 GTP binding inhibitors, dose response, biochemical, multiplex bead flow cytometry (AID 1340;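 active = dose curve with midpoint inside tested range, moderate steepness, plateau gap beyond fit error, low compound glow and bead-link interference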); conditions: GST-Rac1 beads, Bodipy-FL-GTP binding; at 100 µM (top of the series) unless noted
[6] = target: GTPase HRas (Homo sapiens) (UniProt P01112); experiment: activated Ras mutant GTP binding inhibitors, dose response, biochemical, multiplex bead flow cytometry (AID 1341;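 active = dose-response curve with midpoint inside the tested range, moderate steepness, significant amplitude and little compound fluorescence or bead-attachment interference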;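 note: GST-tagged constitutively activated Ras mutant immobilized on beads and multiplexed with other GTPases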)
[7] = yeast TOR pathway RPL19A-GFP modulators, primary screen, cell-based, S. cerevisiae, multiplex flow cytometry (AID 1862; in the data active = percent of DMSO control GFP below about 86%;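 note: lower values mimic rapamycin by blocking the RPL19A rise seen in DMSO cells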); conditions: S. cerevisiae RPL19A-GFP strain, flow cytometry fluorescence, 3 h; at 10 µM; stronger effect = lower value
[8] = modulators of MEP2-GFP levels in yeast, primary screen, S. cerevisiae, multiplex flow cytometry (AID 1867;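 active = GFP response, as percent of the DMSO control, above the screen-wide mean plus 3 SD, about 139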;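 note: median GFP channel fluorescence of barcode-gated MEP2-GFP cells measured by flow cytometry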); conditions: S. cerevisiae MEP2-GFP strain, 3 h, at 10 µM, stronger effect = higher value, 100% means same as DMSO wells
[9] = modulators of CIT2-GFP expression in yeast, primary screen, S. cerevisiae, GFP fusion, multiplex flow cytometry (AID 1870;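 active = percent response above a set limit, the screen-wide mean plus 3 SD, cut at about 130% in these data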;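 note: barcoded CIT2-GFP strain pooled with four other GFP strains with rapamycin as positive control; median GFP fluorescence per well over plate mean of DMSO wells so 100% = DMSO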); conditions: 3 h, at 10 µM, stronger effect = higher value
[10] = modulators of LAP4-GFP expression in yeast, primary screen, S. cerevisiae, multiplex flow cytometry (AID 1873;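 active = GFP signal, as percent of the solvent control, above the screen mean plus 3 SD, about 149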); conditions: 3 h, at 10 µM, stronger effect = higher value
[11] = modulators of AGP1-GFP expression in yeast TOR pathway, primary screen, cell-based, multiplex flow cytometry, S. cerevisiae (AID 1887;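 active = GFP signal above the screen-wide mean plus 3 SD, that is over about 124.5% of the solvent control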;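 note: AGP1-GFP fusion strain of S. cerevisiae within a five-strain barcoded multiplex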); conditions: 3 h, at 10 µM, stronger effect = higher value
[12] = inhibitors of CD8+ T cell-vesicle binding, pilot screen, LFA-1/ICAM-1 modulator project, MLPCN validation set, flow cytometry (AID 2523;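 active = response below a set limit, under 55% cells CD8-positive and vesicle-bound, and CD8 cells' 90th-percentile brightness under 279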;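 for vesicle binding response: mean PE anti-B7-1 fluorescence of CD8+ cells relative to row control; 100% = QL9-loaded vesicles with DMSO vehicle in the same plate row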); conditions: 2C mouse CD8+ T cells, at 7 µM, stronger effect = lower value; double positive events: measured here: CD8+/vesicle+ event percentage
[13] = target: Integrin beta-1 (Homo sapiens) + Integrin alpha-4 (Homo sapiens) (UniProt P13612+P05556); experiment: inhibition of HUTS-21 binding to VLA-4, pilot screen, VLA-4 allosteric modulator project, U937 cells, HUTS-21 mAb, flow cytometry, validation set (AID 2674;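 active = inhibition above 50%, about 3 SD of the validation set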;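 note: antibody binding induced by the VLA-4 ligand LDV present at three times its Kd; 0% = LDV ligand with antibody and no compound and 100% = antibody without LDV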); conditions: HUTS-21 LIBS mAb binding, at 6.7 µM, stronger effect = higher value, binding induced by LDV ligand
[14] = superoxide lowering in aged yeast cells, pilot screen, validation compound set (AID 2706;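 active = superoxide response below 65% of plate, a cut near 3 SD across the whole screen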;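 note: yeast exposed to compound for one week at 30 degrees C before staining; 100% = mean of all compound wells on the same plate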); conditions: S. cerevisiae aging, superoxide DHE fluorescence; at 10 µM; stronger effect = lower value
[15] = target: Beta-adrenergic receptor kinase 1 (Homo sapiens) (UniProt P25098); experiment: GRK2 binders displacing RNA aptamer, biochemical, validation, human GRK2, bead flow cytometry (AID 488806;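 active = aptamer binding inhibition above 30%, about 3 SD of noise from non-fluorescent compounds; inactive = inhibition at or below 30%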); conditions: bead-bound GRK2, FAM-aptamer displacement, at 10 µM, stronger effect = higher value
[16] = target: Beta-2 adrenergic receptor (Homo sapiens) (UniProt P07550); experiment: beta2AR agonists driving receptor internalization, pilot screen, cell-based, FAP fluorogen, flow cytometry, validation set (AID 504459;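 active = percent response above 42, roughly 3 SD of non-fluorescent test compounds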;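 note: agonist-driven loss of surface beta2AR via internalization measured by FAP dye flow cytometry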); conditions: Am2.2-beta2AR cells, FAP surface receptor flow cytometry; at 10 µM; stronger effect = higher value
[17] = target: AP-2 complex subunit beta (Homo sapiens) (UniProt P63010); experiment: inhibitors of arrestin peptide binding to AP2, pilot screen, biochemical, validation set, GST-AP2 beads, flow cytometry (AID 504541;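 active = inhibition above 54%, about 3 SD of non-fluorescent compounds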;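 note: AP2 carries R879A mutation and is captured from E. coli lysate; bead-bound FITC arrestin peptide fluorescence measuring arrestin peptide binding to AP2; 0% = DMSO wells and 100% = excess unlabeled arrestin peptide control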); conditions: FITC arrestin peptide, at 10 µM, stronger effect = higher value, AP2 beta2 appendage fragment, R879A mutant
[18] = yeast V-ATPase proton transport modulators, S. cerevisiae, pHLuorin, HTS validation (AID 504600; in the data active = response above about 15%;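 note: plate controls were DMSO for no effect and reference compound for full effect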); conditions: S. cerevisiae pHLuorin cytosolic pH, at 10 µM, stronger effect = higher value
[19] = tested on: anti-desmoglein-3 scFv antibody binding to human DSG3; experiment: inhibitors of anti-DSG3 scFv binding to DSG3, pilot screen, biochemical, validation compound set, bead-based, flow cytometry (AID 588368;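 active = binding below the plate cutoff, the plate median minus 3 SD, with a reading above zero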;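 note: signal is the median channel fluorescence of bead-bound GFP antibody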); conditions: Protein G beads, DSG3-Fc, scFv-GFP binding, at 10 µM, stronger effect = lower value
[20] = inhibitors of fungal efflux pumps CDR1, CDR2, MDR1, pilot screen, validation compound set, multiplex, phenotypic (AID 588506;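 active = efflux inhibition above 0.42, the validation set average plus 4 SD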;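 note: Nile Red retained in cells so higher fluorescence means more efflux inhibition; 0 = negative control wells and 1 = enniatin B 25 µM full block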); conditions: S. cerevisiae pump-expressing triplex, Nile Red efflux flow cytometry; at 10 µM; stronger effect = higher value; the pumps come from Candida albicans
[21] = target: ATP-binding cassette sub-family B member 6 (Homo sapiens) (UniProt Q9NP58); experiment: ABCB6 transporter inhibitors, pilot screen, K562-ABCB6 cells, flow cytometry, validation set (AID 588550;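 active = inhibition above the screen-wide mean plus 3 SD, about 51%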;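 note: 0% = DMSO wells and 100% = benzethonium chloride 70 µM positive control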); conditions: K562-ABCB6 porphyrin accumulation, 1 h, at 10 µM, stronger effect = higher value
[22] = promoters of myeloid differentiation in arrested cells, primary screen, cell-based, GFP/MAC1 double positive, flow cytometry, validation set (AID 588685;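 active = differentiation response of at least 50%, scaled between solvent and reference control, from cells with both markers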;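 note: compound exposure lasts four days before antibody staining and flow analysis; 0% = DMSO wells and 100% = 5 µM fulvestrant positive control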); conditions: ER-HoxA9 marrow cells, stronger effect = higher value, normalized: vehicle 0, fulvestrant 100
[23] = RPL19A-GFP modulators, yeast TOR pathway, confirmation, cell-based, S. cerevisiae, flow cytometry, cherry picks, mother/daughter gates (AID 2270;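 active = GFP response below 50% of the DMSO control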); conditions: S. cerevisiae RPL19A-GFP strain, 3 h, at 10 µM, stronger effect = lower value, 100 = same GFP as DMSO wells
[24] = LAP4-GFP expression modulators in yeast, confirmation, cell-based, cherry picks, flow cytometry, mother/daughter gates (AID 2271;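 active = GFP response above 150% of the DMSO control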;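 note: ratio of sample to DMSO plate mean so 100% equals DMSO level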); conditions: S. cerevisiae LAP4-GFP strain, 3 h, at 10 µM, stronger effect = higher value, 100 means same as DMSO control
[25] = modulators of MEP2-GFP levels in yeast, confirmation, S. cerevisiae, flow cytometry GFP, cherry picks (AID 2272;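 active = GFP response above 150% of the DMSO control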;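 note: ratio of well signal to plate DMSO mean so 100% equals DMSO level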); conditions: S. cerevisiae MEP2-GFP strain, 3 h, at 10 µM, stronger effect = higher value
[26] = AGP1-GFP expression modulators, hit retest, confirmation, cell-based, flow cytometry, S. cerevisiae, cherry picks (AID 2273;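 active = GFP response above 150% of the DMSO level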;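 note: median GFP channel fluorescence over the whole cell population gate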); conditions: S. cerevisiae AGP1-GFP strain, 3 h, at 10 µM
[27] = modulators of CIT2-GFP expression in yeast, confirmation, S. cerevisiae, GFP fusion, cherry picks, mother/daughter gates (AID 2274;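 active = GFP response above 150% of the DMSO level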); conditions: S. cerevisiae CIT2-GFP strain, flow cytometry, 3 h, at 10 µM, stronger effect = higher value
[28] = measured here: daughter cell gate
[29] = measured here: mother cell gate
[30] = measured here: daughter cell gate response
[31] = measured here: mother cell gate response

Sequence of GTPase HRas (Homo sapiens) (P01112 whole entry, looked up): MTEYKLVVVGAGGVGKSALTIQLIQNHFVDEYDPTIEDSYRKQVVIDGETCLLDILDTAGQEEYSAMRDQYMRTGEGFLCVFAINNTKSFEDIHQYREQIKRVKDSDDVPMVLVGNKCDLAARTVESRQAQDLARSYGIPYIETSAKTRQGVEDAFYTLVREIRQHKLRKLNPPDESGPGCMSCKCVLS
Sequence of Cell division control protein 42 homolog (Homo sapiens) (P60953 whole entry, looked up): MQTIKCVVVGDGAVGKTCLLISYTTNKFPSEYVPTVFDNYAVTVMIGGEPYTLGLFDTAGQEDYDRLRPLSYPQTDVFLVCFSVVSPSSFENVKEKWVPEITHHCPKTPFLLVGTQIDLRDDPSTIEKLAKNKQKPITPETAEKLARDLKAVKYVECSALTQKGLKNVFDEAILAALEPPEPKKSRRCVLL
Sequence of Beta-adrenergic receptor kinase 1 (Homo sapiens) (P25098 whole entry, looked up): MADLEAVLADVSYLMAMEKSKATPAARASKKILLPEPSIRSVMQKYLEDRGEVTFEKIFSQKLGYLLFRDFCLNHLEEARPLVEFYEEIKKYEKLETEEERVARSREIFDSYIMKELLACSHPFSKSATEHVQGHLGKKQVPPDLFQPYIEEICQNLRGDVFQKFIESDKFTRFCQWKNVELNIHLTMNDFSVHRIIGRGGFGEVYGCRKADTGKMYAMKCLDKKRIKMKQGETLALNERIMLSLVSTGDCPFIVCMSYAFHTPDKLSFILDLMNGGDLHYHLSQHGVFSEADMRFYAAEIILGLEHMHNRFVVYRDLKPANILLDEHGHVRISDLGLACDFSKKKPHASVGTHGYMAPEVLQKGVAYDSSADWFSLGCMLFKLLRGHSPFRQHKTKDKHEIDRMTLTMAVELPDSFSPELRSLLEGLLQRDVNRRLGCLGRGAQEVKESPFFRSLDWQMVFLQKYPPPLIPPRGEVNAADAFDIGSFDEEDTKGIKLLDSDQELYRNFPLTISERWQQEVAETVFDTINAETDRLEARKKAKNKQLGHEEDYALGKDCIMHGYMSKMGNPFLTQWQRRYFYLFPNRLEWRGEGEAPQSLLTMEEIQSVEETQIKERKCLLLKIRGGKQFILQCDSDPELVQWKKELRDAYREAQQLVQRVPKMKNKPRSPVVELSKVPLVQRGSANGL
Sequence of AP-2 complex subunit beta (Homo sapiens) (P63010 whole entry, looked up, the tested form may be a part, one chain of several): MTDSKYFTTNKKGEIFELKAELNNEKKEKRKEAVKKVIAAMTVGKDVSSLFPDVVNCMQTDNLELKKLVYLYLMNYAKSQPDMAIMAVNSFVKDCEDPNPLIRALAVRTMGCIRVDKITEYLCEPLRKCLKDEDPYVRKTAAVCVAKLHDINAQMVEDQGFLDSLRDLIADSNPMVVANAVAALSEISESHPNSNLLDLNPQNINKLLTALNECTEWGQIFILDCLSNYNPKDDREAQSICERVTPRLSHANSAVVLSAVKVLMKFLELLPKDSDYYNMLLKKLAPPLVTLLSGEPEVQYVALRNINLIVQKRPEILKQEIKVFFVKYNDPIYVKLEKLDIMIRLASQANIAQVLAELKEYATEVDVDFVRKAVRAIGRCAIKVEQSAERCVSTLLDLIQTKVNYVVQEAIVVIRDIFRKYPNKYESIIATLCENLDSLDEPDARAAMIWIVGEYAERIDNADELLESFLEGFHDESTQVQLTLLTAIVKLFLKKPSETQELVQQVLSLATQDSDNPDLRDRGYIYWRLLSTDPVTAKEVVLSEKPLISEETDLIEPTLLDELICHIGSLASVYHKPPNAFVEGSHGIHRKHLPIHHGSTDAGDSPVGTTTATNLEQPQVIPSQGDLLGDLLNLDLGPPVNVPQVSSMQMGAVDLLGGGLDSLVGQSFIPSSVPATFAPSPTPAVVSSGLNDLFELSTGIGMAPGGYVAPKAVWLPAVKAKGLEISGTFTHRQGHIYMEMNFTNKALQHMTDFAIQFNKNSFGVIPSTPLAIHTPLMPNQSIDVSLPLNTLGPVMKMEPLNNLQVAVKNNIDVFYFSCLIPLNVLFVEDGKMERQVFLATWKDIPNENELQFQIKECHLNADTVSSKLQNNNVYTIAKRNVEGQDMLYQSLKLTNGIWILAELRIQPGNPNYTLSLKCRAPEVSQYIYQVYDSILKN
Sequence of Integrin beta-1 (Homo sapiens) + Integrin alpha-4 (Homo sapiens) (P05556 whole entry, looked up): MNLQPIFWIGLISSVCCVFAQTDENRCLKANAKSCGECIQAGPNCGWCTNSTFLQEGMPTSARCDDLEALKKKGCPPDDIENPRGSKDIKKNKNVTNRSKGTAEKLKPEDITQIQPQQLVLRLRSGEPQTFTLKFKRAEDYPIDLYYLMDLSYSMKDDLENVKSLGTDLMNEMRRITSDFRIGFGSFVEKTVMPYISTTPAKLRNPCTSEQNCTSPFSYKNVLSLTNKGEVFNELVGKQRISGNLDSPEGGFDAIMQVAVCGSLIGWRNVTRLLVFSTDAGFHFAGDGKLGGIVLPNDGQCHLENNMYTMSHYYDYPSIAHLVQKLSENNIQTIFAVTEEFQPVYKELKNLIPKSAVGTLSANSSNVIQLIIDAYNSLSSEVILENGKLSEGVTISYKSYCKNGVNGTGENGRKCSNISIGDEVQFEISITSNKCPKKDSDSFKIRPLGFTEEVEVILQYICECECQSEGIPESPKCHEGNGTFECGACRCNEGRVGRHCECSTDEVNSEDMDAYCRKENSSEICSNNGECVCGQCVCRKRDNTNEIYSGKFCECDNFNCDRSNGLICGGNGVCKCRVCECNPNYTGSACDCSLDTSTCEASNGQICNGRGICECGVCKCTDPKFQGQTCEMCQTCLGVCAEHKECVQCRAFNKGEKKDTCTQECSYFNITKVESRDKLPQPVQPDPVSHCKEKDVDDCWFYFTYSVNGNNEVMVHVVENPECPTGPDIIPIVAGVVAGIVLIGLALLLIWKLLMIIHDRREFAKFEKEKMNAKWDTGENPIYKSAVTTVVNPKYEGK
Sequence of Integrin beta-1 (Homo sapiens) + Integrin alpha-4 (Homo sapiens) (P13612 whole entry, looked up): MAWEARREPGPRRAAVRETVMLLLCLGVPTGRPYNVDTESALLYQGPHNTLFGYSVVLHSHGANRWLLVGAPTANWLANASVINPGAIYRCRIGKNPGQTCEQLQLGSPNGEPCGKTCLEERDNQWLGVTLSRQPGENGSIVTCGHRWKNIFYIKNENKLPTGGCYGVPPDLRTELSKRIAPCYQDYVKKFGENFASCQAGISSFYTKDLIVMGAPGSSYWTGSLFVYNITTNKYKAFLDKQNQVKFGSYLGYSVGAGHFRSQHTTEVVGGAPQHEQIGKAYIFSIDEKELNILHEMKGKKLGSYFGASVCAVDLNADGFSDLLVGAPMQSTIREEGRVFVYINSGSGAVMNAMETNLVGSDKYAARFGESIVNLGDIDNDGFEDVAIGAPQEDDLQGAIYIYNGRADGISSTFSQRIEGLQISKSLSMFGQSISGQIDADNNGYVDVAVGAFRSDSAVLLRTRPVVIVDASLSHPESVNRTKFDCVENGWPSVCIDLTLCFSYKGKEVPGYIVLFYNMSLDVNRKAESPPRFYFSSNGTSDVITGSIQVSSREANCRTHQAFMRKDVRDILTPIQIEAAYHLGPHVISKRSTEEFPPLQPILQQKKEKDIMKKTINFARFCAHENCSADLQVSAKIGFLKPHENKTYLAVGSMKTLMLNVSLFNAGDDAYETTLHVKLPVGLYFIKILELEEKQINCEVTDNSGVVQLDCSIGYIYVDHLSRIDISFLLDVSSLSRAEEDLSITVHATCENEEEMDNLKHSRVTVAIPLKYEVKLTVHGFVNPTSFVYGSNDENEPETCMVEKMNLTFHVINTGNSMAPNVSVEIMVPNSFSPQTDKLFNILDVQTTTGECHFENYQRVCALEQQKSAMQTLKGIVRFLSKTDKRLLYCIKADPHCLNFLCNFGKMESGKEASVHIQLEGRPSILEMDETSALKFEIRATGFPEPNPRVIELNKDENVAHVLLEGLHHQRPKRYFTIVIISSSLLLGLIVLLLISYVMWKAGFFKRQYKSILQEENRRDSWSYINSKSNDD
Sequence of Beta-2 adrenergic receptor (Homo sapiens) (P07550 whole entry, looked up): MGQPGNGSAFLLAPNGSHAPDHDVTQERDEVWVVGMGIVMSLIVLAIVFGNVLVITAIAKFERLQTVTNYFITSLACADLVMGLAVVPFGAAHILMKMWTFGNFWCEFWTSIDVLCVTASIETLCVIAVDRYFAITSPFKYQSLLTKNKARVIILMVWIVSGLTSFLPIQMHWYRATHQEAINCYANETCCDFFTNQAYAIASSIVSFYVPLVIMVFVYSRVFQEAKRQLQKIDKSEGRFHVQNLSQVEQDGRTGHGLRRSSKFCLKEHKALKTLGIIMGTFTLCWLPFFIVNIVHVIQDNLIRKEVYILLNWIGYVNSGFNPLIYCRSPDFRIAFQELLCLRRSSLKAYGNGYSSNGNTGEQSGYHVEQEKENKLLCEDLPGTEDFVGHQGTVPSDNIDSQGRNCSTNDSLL

Compound: COc1cc2c(cc1OC)-c1cc(NC3CCCCCC3)nc(=O)n1CC2
- outcome [1]: inactive
- fluorescence, percent of control (lower = inhibition) [2]: 34.3%
- GTP binding, percent of control [3]: 69.8%
- outcome [4]: inactive
- GTP binding signal, raw median fluorescence (lower = inhibition) (MCF (arbitrary fluorescence units)) [5]: 145
- outcome [6]: inactive
- percent of DMSO control GFP [7]: 100% (inactive)
- GFP response vs DMSO [8]: 100% (inactive)
- percent response of DMSO control [9]: 109% (inactive)
- GFP response vs DMSO [10]: 94.7% (inactive)
- GFP response, % of DMSO [11]: 95.9% (inactive)
- double positive events [12]: 62.4%
- vesicle binding response [12]: 601% (inactive)
- inhibition [13]: -22.2% (inactive)
- superoxide response (% of plate) [14]: 98.3% (inactive)
- aptamer binding inhibition [15]: 0% (inactive)
- response [16]: -1.14% (inactive)
- inhibition [17]: 17% (inactive)
- response [18]: -1.05% (inactive)
- binding (% of control) [19]: 107% (inactive)
- efflux inhibition (fraction of control) [20]: 0.21 (inactive)
- inhibition [21]: -6% (inactive)
- differentiation response [22]: 7.09% (inactive)

Compound: NC(=S)N=Nc1c(O)[nH]c2ccc(F)cc12
- outcome [1]: inactive
- fluorescence, percent of control (lower = inhibition) [2]: 30.2%
- GTP binding, percent of control [3]: 64.9%
- outcome [4]: inactive
- outcome [6]: inactive

Compound: N=c1c(C(=O)NCc2ccco2)cc2c(=O)n3ccccc3nc2n1CCc1ccccc1
- outcome [1]: inactive
- fluorescence, percent of control (lower = inhibition) [2]: 28.7%
- GTP binding, percent of control [3]: 40.3%
- outcome [4]: inactive
- GTP binding signal, raw median fluorescence (lower = inhibition) (MCF (arbitrary fluorescence units)) [5]: 96.5
- outcome [6]: inactive
- GFP response vs DMSO [23]: 96.8% (inactive)
- GFP response vs DMSO [23, 28]: 96.4%
- GFP response vs DMSO [23, 29]: 95.8%
- GFP response relative to DMSO [24]: 99.2% (inactive)
- GFP response relative to DMSO [24, 30]: 99.2%
- GFP response relative to DMSO [24, 31]: 90.8%
- GFP response vs DMSO [25]: 100% (inactive)
- GFP response, % of DMSO [26]: 97% (inactive)
- GFP response, % of DMSO [27]: 96.9% (inactive)
- GFP response, % of DMSO [27, 28]: 95.4%
- GFP response, % of DMSO [27, 29]: 91.4%

Compound: COc1ccc(CN2CCN(CCc3ccccc3)C(CCO)C2)c(O)c1 (stereo not given)
- outcome [1]: inactive
- fluorescence, percent of control (lower = inhibition) [2]: 40.6%
- GTP binding, percent of control [3]: 82.3%
- outcome [4]: inactive
- GTP binding signal, raw median fluorescence (lower = inhibition) (MCF (arbitrary fluorescence units)) [5]: 265
- outcome [6]: inactive

Compound: Cc1ccccc1OCCn1cc(C(=O)O)c2c(C)cccc21
- outcome [1]: inactive
- fluorescence, percent of control (lower = inhibition) [2]: 53%
- GTP binding, percent of control [3]: 176%
- outcome [4]: inactive
- GTP binding signal, raw median fluorescence (lower = inhibition) (MCF (arbitrary fluorescence units)) [5]: 55.6
- outcome [6]: inactive

Compound: CC(C)(C)C(=O)/C=c1\s/c(=C\c2ccc(-c3ccc([N+](=O)[O-])cc3)o2)c(=O)n1CC(=O)NC(N)=O
- outcome [1]: inactive
- fluorescence, percent of control (lower = inhibition) [2]: 99.6%
- GTP binding, percent of control [3]: 141%
- outcome [4]: inactive
- GTP binding signal, raw median fluorescence (lower = inhibition) (MCF (arbitrary fluorescence units)) [5]: 256
- outcome [6]: inactive
- GFP response vs DMSO [23]: 101% (inactive)
- GFP response vs DMSO [23, 28]: 101%
- GFP response vs DMSO [23, 29]: 101%
- GFP response relative to DMSO [24]: 102% (inactive)
- GFP response relative to DMSO [24, 30]: 99.7%
- GFP response relative to DMSO [24, 31]: 103%
- GFP response vs DMSO [25]: 112% (inactive)
- GFP response, % of DMSO [26]: 101% (inactive)
- GFP response, % of DMSO [27]: 99.7% (inactive)
- GFP response, % of DMSO [27, 28]: 100%
- GFP response, % of DMSO [27, 29]: 98.7%

Compound: O=C(O)CCN1C(=O)/C(=C/c2ccc(-c3nc4ccccc4s3)o2)SC1=S
- outcome [1]: inactive
- fluorescence, percent of control (lower = inhibition) [2]: 32.8%
- GTP binding, percent of control [3]: 53.9%
- outcome [4]: inactive
- outcome [6]: inactive

Compound: Nc1c(S(=O)(=O)c2ccccc2)c2nc3ccccc3nc2n1/N=C/c1cccc(O)c1
- outcome [1]: inactive
- fluorescence, percent of control (lower = inhibition) [2]: 91.2%
- GTP binding, percent of control [3]: 81.1%
- outcome [4]: inactive
- GTP binding signal, raw median fluorescence (lower = inhibition) (MCF (arbitrary fluorescence units)) [5]: 105
- outcome [6]: inactive
